Screening data as filed in PubChem BioAssay.
A selection: hits, their analogues and other compounds. The true share with any hit is near 4.8%.
ATXN2 expr inh = Primary qHTS for Inhibitors of ATXN expression; hit rate 0.72% among 360,000; Potency, µM (highest dose often 57 µM), without a hit: at the top dose activity change, negative = inhibition, usual class: inhibitors; HEK-293 ATXN2-luciferase reporter, luminescence, 24 h; AID 1745845, 2022; further: potency means the concentration at half of the fitted maximal effect; on the % scale 0 is the no-effect control and ±100 the full control effect; nearly all actives have a fitted effect of over 55% in size
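ATXN2-luciferase reporter cells (luciferase flanked by upstream and downstream ATXN2 gene portions) were treated 24 h at 37 °C with compounds at up to 57 uM. SteadyGlo luminescence gave expression; GF-AFC fluorescence gave viability.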
S2 tox = Viability Counterscreen for Primary qHTS for Inhibitors of ATXN expression; S2 cells (HEK-293 line with an ATXN2-luciferase reporter) viability, CellTiter-Fluor protease fluorescence, 24 h; Potency, µM (series often up to 56.7 µM), usual class: cytotoxic; hit rate 0.49% among 400,000; further: potency means the concentration at half of the fitted maximal effect; nearly all actives have a fitted effect of over 40% in size
IL-1B inflam inh = qHTS for Inhibitors of Inflammasome Signaling: IL-1-beta AlphaLISA Primary Screen; AID 743279, 2014; hit rate 4.7% among 360,000; THP-1 LPS/ATP IL-1B secretion, AlphaLISA, 16 h; active compounds read low; activity change, % at 57.5 µM; in the data active means activity change below about -50%; inconclusive means mostly about -30% to -49%; further: on the % scale 0 is the no-effect control and ±100 the full control effect
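THP-1 cells pretreated 1 hr with compounds (up to 57.5 uM final), then stimulated with LPS (250 ng/mL final) plus ATP (1.25 mM final); secreted IL-1B measured by AlphaLISA after 16 hr, decreased signal indicating inhibition.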
USP2a inh = qHTS Assay for Inhibitors of Ubiquitin-specific Protease USP2a Using CHOP2 as the Reporter | Ubiquitin carboxyl-terminal hydrolase 2 (Homo sapiens), O75604 | hit rate 0.01% among 330,000 | Potency, µM (series often up to 38.3 µM), for the others: at the top dose activity change, negative = inhibition, actives largely listed as inhibitors | USP2 core, Ub-CHOP2 coupled fluorogenic reporter, 485/531;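 further: potency means the concentration at half of the fitted maximal effect; plate controls were DMSO wells for no effect and full inhibition by NEM control for full effect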
Target sequence (O75604 whole entry, looked up): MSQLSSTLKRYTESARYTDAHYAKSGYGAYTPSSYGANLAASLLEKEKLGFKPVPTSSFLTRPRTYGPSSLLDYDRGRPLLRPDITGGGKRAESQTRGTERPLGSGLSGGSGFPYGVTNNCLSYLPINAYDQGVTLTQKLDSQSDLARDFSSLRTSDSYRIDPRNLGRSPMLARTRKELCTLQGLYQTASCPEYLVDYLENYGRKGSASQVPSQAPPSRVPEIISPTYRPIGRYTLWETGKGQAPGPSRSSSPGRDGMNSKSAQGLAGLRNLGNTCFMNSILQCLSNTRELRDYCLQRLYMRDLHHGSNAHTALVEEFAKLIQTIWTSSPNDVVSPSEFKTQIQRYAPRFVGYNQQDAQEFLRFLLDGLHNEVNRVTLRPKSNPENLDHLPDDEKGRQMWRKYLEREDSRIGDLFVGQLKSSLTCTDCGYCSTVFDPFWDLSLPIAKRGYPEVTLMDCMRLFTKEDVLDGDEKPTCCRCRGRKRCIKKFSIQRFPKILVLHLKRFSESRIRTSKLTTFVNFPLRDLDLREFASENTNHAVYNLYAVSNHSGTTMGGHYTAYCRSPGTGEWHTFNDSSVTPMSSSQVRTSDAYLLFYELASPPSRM
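USP2 core (10nM final) preincubated 30min RT with compound in 20mM Tris-HCl pH 8.0, 2mM CaCl2, 2mM beta-mercaptoethanol, 0.05% CHAPS; 25nM Ub-CHOP2 plus 25nM reporter substrate added, fluorescence (Ex485/Em531) read after 60min.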
USP1-UAF1 inh = Inhibitors of USP1/UAF1: Primary Screen; recombinant USP1/UAF1, Ub-Rhodamine cleavage fluorescence; AID 743255, 2014; hit rate 0.23% among 390,000; Potency, µM (highest dose often 57.1 µM), inactives show top-dose activity change, negative = inhibition, usual class: inhibitors; further: potency means the concentration at half of the fitted maximal effect; on the % scale 0 is the no-effect control and ±100 the full control effect; nearly all actives have a fitted effect of over 60% in size
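USP1/UAF1 complex (1 nM) preincubated 15 min at room temperature with compound, then Ub-Rho substrate (150 nM final) added. Kinetic fluorescence at 480/540 nm over 6 reads at 60 s intervals; 50 mM HEPES pH 7.8, 0.5 mM EDTA, 0.1 mg/ml BSA, 1 mM TCEP, 0.01% Tween-20.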
* marks the source's active call; other numbers are inactive results; i = inactive; ? = inconclusive; . = no result shown; ! = not confirmed by another sample; [ ] = dose if it differs, or a comment. Unless noted, the call rests on the fitted dose curve; in most records, active means well fitted curve in the direction sought with a large enough effect; inconclusive means small, poorly fitted or top-dose-only effect, or another doubt; inactive means no such curve, though single readings can be large; an effect the other way counts as inactive or inconclusive.

SMILES | ATXN2 expr inh | S2 tox | IL-1B inflam inh | USP2a inh | USP1-UAF1 inh
O=C(NCCc1ccc(F)cc1)C1CCCCC1 | 17% | i | 0 | -2% | 9%
c1csc(-c2nc3ccccn3c2NC2CCCCC2)c1 | -18% | i | -86* | 1% | -10%
COc1ccc2c(c1)[C@H]1[C@H](CO2)[C@H](c2ccccc2)[C@]2(C)C(=O)Nc3ccc(C)cc3C(=O)N12 | 6% | i | -28 | -7% | 16%
C[C@@H]1CCO[C@H]2Cn3cc(C(=O)NCc4ccc(F)cc4F)c(=O)c(O)c3C(=O)N12 | 19% | . | . | . | .
O=[N+]([O-])c1ccc(Sc2ncccn2)c([N+](=O)[O-])c1 | ? | ? | . | -1% | 0%
CCn1cc(C(=O)NCc2cccc(F)c2)c(=O)c2cc(F)c(N3CCN(C(=O)c4ccco4)CC3)cc21 | 35µM* | ? | -54* | -5% | -14%
CCOC(=O)C1=C(C)N=c2s/c(=C/c3cccc([N+](=O)[O-])c3O)c(=O)n2C1c1ccc(OC)cc1OC (stereo not given) | -32% | 13µM* | 20 | -2% | -19%
CCOc1ccc(NCCC(O)c2ccc(F)cc2)cc1 (stereo not given) | 4% | i | -17 | 0% | -16%
Cc1ccc(C(=O)OCC(=O)Nc2nc(-c3ccccc3)cs2)cc1NC(=O)c1ccco1 | -25% | . | -80* | 0% | -1%
CCN1CCN(C(=O)c2ccc(CS(=O)(=O)Cc3ccccc3Cl)o2)CC1 | . | i | 5 | . | -22%
CN(Cc1ccc(Cl)cc1)C(=O)CCl | ? | . | -103* | 2% | -25%
COc1cccc(NC(=O)c2sc3nc(C)c(C(=O)Nc4ccc(C)cc4C)c(-c4ccco4)c3c2N)c1 | -2% | i | . | . | 35µM*
CN(C(=O)C1CCN(S(=O)(=O)c2ccccc2)CC1)c1c(N)n(Cc2ccccc2)c(=O)[nH]c1=O | 4% | i | 5 | 2% | -8%
CC1Cc2cc(/C=C3/SC(N4CCC(C(N)=O)CC4)=NC3=O)ccc2O1 (stereo not given) | -2% | i | . | 1% | 7%
C=CCOc1ccc(C(=O)c2ccccc2)c(OCC(=O)NC2(C#N)CCCC2)c1 | -1% | i | -60* | -2% | -9%
O=C(Nc1cccc(Cl)c1)c1ccc(NCCCN2CCOCC2)c([N+](=O)[O-])c1 | ? | ? | -51* | 3% | -12%
CC12CCC=CC1=C(C=O)C1C2CCC2(C)C(O)CCC12 (stereo not given) | ? | ? | -97* | . | ?
COc1cccc(-n2c(SC)nnc2C2CCN(CCC(C)c3ccc(C)o3)CC2)c1 (stereo not given) | . | i | . | . | .
COc1ccc(N=C2NC(=O)S/C2=C\c2ccc(N(C)C)cc2)cc1 | 21% | i | -14 | -1% | 25µM*
Cc1ccc(Nc2cc(C)c(C#N)c3nc4ccccc4n23)c(C)c1 | 2% | i | . | . | -11%
CC(C)(C)SCCNC(=O)/C=C/c1ccc(F)cc1 | 34% | i | 0 | -1% | -21%
Cc1ccc(S(=O)(=O)N(CCCN2CCCC2=O)Cc2cc3c(C)ccc(C)c3[nH]c2=O)cc1 | -9% | i | -2 | -4% | -14%
COc1cccc(CC2(CO)CCCN(C/C=C/c3ccccc3OC)C2)c1 (stereo not given) | . | i | -5 | -7% | -2%
COC(=O)Cc1ccc(OC2(C)CCN(Cc3ccccc3OC(F)F)C2)cc1 (stereo not given) | 5% | i | -54* | . | .
Cc1cc(N2CCCCC2)nc(NCc2ccccc2)n1 | ? | ? | -99* | -1% | -6%
SMILES | ATXN2 expr inh | S2 tox | IL-1B inflam inh | USP2a inh | USP1-UAF1 inh
CCOC(=O)N1CCN(C(=O)Cc2ccc(Cl)cc2)CC1 | -7% | i | 3 | 1% | -3%
Cc1ccn2cc(-c3cccc(S(=O)(=O)N4CCCC4)c3)nc2c1 | -15% | ? | -61* | -1% | ?
Cc1ccc(O)c(NC(=O)Cc2ccc3ccccc3c2)c1 | 31% | i | -65* | 1% | -16%
Cc1nc2c(OCc3ccc(C(F)(F)F)cc3)cccn2c1N(C)Cc1cccs1 | ? | 32µM* | -84* | . | .
O=C(CCn1c(=O)c2ccccc2n(Cc2cccc([N+](=O)[O-])c2)c1=O)N1CCc2ccccc2C1 | -12% | i | -11 | 2% | -3%
Cc1cc(C)nc(/N=C(\N)Nc2ccc([N+](=O)[O-])cc2)n1 | 18% | i | -57* | 5% | -11%
c1ccc2oc(-c3[nH]ncc3CN3CCSCC3)cc2c1 | 3% | i | -24 | 1% | -17%
COc1ccccc1/C=N/NC(=O)C(=O)Nc1ccccc1OC(F)(F)C(F)F | 5% | i | -2 | 4% | -17%
Cc1cc(C(=O)NCC2COc3ccccc3O2)c2ccccc2n1 (stereo not given) | -4% | i | -70* | 12% | -19%
O=C(NCC(c1cccnc1)N1CCN(Cc2ccccc2)CC1)C(=O)Nc1ccc(Cl)cc1 (stereo not given) | ? | ? | . | . | 8%
COc1ccc(-n2nc(C(N)=O)c3c2C(=O)N(c2ccc(N4CCCCC4=O)cc2)CC3)cc1 | 5% | . | . | . | .
CCn1cc(C(=O)OCC(=O)c2cc(C)n(-c3cccc(C(F)(F)F)c3)c2C)c(=O)c2ccc(C)nc21 | 2% | i | -66* | -17% | -19%
CC(C)CSC1=NSC2=NC(=O)/C(=C\c3ccccc3)C(=N)N12 | 11%[11.3 µM] | i | 12 | 2% | -8%
CCOC(=O)C1CCN(C(=O)CSc2c3c(nc4ccccc24)CCC3)CC1 | . | i | -130* | 10% | -10%
Cc1ccccc1C(=O)Nc1nnc(SCc2cc(=O)n3ccccc3n2)s1 | . | . | . | . | -1%
Cc1ccc(NC(=O)CNC(=O)CN2C(=O)c3ccccc3C2=O)cc1 | 5% | i | 6 | . | .
CCCc1[nH]nc2c1C(c1cccc(OC(=O)c3ccco3)c1)C(C#N)=C(N)O2 (stereo not given) | -2% | ? | -62* | 1% | -13%
CCc1ccc(NC(=O)CSc2nc3ccccc3c(=O)n2CCCN2CCC(C)CC2)cc1 | -34% | i | -100* | 2% | -17%
COC(=O)COc1cccc2c(=O)n(CC(=O)N3CCC(C)CC3)ccc12 | 2% | i | -61* | 11% | -16%
Cc1ccc(Nc2c([N+](=O)[O-])c(=O)oc3ccccc23)cc1 | ? | i | . | 3% | -8%
CCCCOc1cccc(C(=O)Nc2ccc(NC(=O)c3cccs3)cc2)c1 | ? | 18µM* | 28 | 0% | -20%
CCC(C)Sc1cccc(-c2nc3ccc(C)cn3c2NC2CCCCC2)c1 (stereo not given) | -16% | i | -77*! | 2% | ?
CCOc1ccccc1-n1nnnc1SCC(=O)N1CCCC1=O | 6% | i | 24 | 4% | -10%
Cc1ccc(-n2cnc3c(sc4nc(N5CCOCC5)c5c(c43)CCCC5)c2=O)cc1 | -32% | i | 12 | 10% | -25%
